# Shown are actives, neighbours in structure and some others; about 10% of the full set was active somewhere.
# LMNA splice mod – LMNA splicing modulation | 200,000 tested, 0.01% active | Potency, µM (top dose mostly 46.1 µM), for inactives: at the highest dose ratio change, negative = inhibition, usual class: inhibitors | AID 1487 | HeLa LMNA splicing GFP/RFP minigene ratio, 48 h; active means well fitted inhibition curve with a large enough effect in the signal ratio, with a control signal flat, not every such curve was filed as active; inconclusive means small, poorly fitted or top-dose-only effect, or effect the other way, or a change in a side signal; the % refers to the signal ratio; further: potency means the concentration at half of the fitted maximal effect
#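 S3 HeLa cells stably expressing lamin A-EGFP splicing minigene plus DsRed2, 600 cells/well, 48 h compound exposure at 37C. Laser-scanning cytometry; analysed as GFP (500-530 nm)/RFP (575-640 nm) total intensity ratio; 0.5% DMSO vehicle.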
# PNC inhibitor – perinucleolar compartment assembly inhibition; PC3M PTB-GFP, PNC prevalence imaging, 16 h; hits give low values; activity change (PNC), negative = inhibition, % at 10 µM; 140,000 tested, 3.1% active;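 active means readout at or below -70, meaning at least 70% loss of cells showing the perinucleolar compartment, a nuclear body marking cancer cells; inconclusive means readout between -30 and a set limit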;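 further: plate controls were DMSO wells for no effect and camptothecin positive control wells for full effect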
#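 Compounds are pinned in duplicate onto adhered PC3M cells stably expressing GFP-tagged PTB and incubated 16 h at 37 C. Cells are then fixed, nuclei stained with Hoechst, and PNC-positive cells counted.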
# KinaseGlo FLuc – blocks Kinase-Glo luciferase, a counter-screen artifact. 200,000 tested, 0.28% active. AID 1379. Kinase-Glo luciferase, ATP luminescence, 8 min. Potency, µM (series often up to 38.3 µM), without a hit: at the highest dose activity change, negative = inhibition, actives largely listed as inhibitors. Q27757; active means well fitted inhibition curve with a large enough effect; inconclusive means small, poorly fitted or top-dose-only effect; further: potency means the concentration at half of the fitted maximal effect; nearly all actives have a fitted effect of over 60% in size
#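 Kinase-Glo luciferase light output from ATP and luciferin was measured with 10 uM ATP, within the enzyme's linear range. Buffer: 50 mM imidazole pH 7.2, 50 mM KCl, 7 mM MgCl2, 0.01% Tween 20, 0.05% BSA; luminescence read after 8 min at ambient temperature.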
# HPGD block – blocks human HPGD enzyme activity. Potency, µM, for the others: at the top dose activity change, negative = inhibition, hits mostly inhibitors. P15428. 150,000 tested, 4.3% active. purified HPGD, NADH fluorescence kinetic, PGE2 substrate; further: potency means the concentration at half of the fitted maximal effect
#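 20 nM HPGD preincubated 15 min at room temperature with compound in 50 mM Tris-HCl pH 8, 0.01% Tween 20. Started with 1 mM NAD+ and 30 uM prostaglandin E2; NADH fluorescence (360/450 nm) read 5 times over 30-s intervals, last minus first.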
# ALDH1A1 block – inhibitors of human aldehyde dehydrogenase 1A1. 220,000 tested, 7.3% active. P00352. Potency, µM (highest dose often 75.3 µM), without a hit: at the highest dose activity, negative = inhibition, most hits filed as inhibitors. Purified ALDH1A1, NADH fluorescence, propionaldehyde substrate;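 further: potency means the concentration at half of the fitted maximal effect; plate controls were no enzyme wells and a reference inhibitor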
# Target sequence (P00352 whole entry, looked up): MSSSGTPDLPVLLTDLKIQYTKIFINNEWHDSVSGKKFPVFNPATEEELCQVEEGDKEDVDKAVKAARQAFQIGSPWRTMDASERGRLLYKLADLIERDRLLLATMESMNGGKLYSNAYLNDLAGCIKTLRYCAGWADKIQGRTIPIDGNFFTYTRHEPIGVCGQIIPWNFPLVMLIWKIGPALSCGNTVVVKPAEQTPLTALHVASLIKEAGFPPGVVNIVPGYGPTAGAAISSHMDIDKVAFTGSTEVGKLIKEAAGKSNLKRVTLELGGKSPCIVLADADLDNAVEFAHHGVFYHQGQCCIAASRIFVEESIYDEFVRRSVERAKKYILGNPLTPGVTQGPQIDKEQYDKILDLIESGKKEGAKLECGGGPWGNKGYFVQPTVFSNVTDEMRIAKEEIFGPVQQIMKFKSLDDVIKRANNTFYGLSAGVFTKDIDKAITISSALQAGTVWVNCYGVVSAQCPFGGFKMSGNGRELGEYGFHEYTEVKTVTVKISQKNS
# An asterisk follows results filed as active; ? = inconclusive; nt = not tested or not shown; [ ] = remark or other dose. Unless noted, the call rests on the fitted dose curve; in most records, active means well fitted inhibition curve with a large enough effect (not every such curve was filed as active); inconclusive means small, poorly fitted or top-dose-only effect, or another doubt; inactive means no such curve, though single readings can be large or run the other way. Unless noted, on the % scale 0 is the no-effect control and ±100 the full control effect.
SMILES,LMNA splice mod,PNC inhibitor,KinaseGlo FLuc,HPGD block,ALDH1A1 block
COc1cc(NC(=S)NCc2cccs2)cc(OC)c1,5%,33,-6%,18µM*,-14%
O=C(NCCn1cccc1)c1cccc2ccccc12,13%,12,-3%,32µM*,-4%
O=S(=O)(Nc1nccs1)c1cnc(Cl)c(Br)c1,0%,-11,2%,-13%,?
Cc1cccc(N=C2NN=C(c3ccccc3F)CS2)c1C,-6%[46 µM],nt,-1%,nt,-2%
COc1ccc(S(=O)(=O)Nc2ccc(N3CCOCC3)cc2)cc1Br,-23%,9,-1%,-3%,?
CCCCn1c(=O)nc2n(-c3ccc(C)cc3)c3ccccc3cc-2c1=O,16%,0,-3%,?,?
CN(C)c1ccc(C(CNC(=O)Cc2ccc(Cl)cc2)N2CCOCC2)cc1 (centres undefined),-20%[46 µM],nt,nt,nt,nt
CC(=O)Nc1ccc2c(c1)nc(CCN1CCC(C)CC1)n2C,-13%,-101*,0%,-9%,?
CCN1/C(=C/c2ccc3cc(C)cc(C)c3[n+]2CC)Sc2cc(C)ccc21,?,nt,-20%,nt,20µM*
CCOC(=O)c1ccc(NC(=O)NC2CC3CCC(C2)N3Cc2nnnn2Cc2ccco2)cc1 (centres undefined),8%,41,-3%,0%,13µM*
COc1ccc(Nc2nc(OC)nc(N3CCOCC3)n2)cc1,nt,nt,-1%,nt,3%
c1ccc(-c2nc3cc4ccccc4cc3[nH]2)nc1,?,24,11µM*,-15%,0%
CC(C)NC(=O)c1onc(CSc2ccc(F)cc2)c1C(=O)O,5%[0.0737 µM],55,3%,40µM*,?
C/C(=N\NC(=O)c1cc(C(C)C)[nH]n1)c1ccco1,?,5,8.9µM*,22µM*,3%
COc1cc2c(C(=O)N3CCN(Cc4ccc5c(c4)OCO5)CC3)cn(C)c(=O)c2cc1OC,-2%,55,2%,-13%,2.5µM*
CC(=O)c1cccc(NC(=O)C2CC(=O)N(c3cccc(C)c3C)C2)c1 (centres undefined),4%,-6,-2%,-2%,5µM*
CS(=O)(=O)Nc1ccc(S(=O)(=O)Nc2nccs2)cc1,13%,-29,-1%,4%,-5%
CCCc1c(C)c2cccc(C)c2[nH]c1=O,-6%,-19,-1%,-10%,-2%
O=C(Oc1ccccc1/C=C\C(=O)c1cc2ccccc2o1)c1cccc(F)c1,?,?,2%,?,8.9µM*
CC(C)C[C@@H](CC(=O)N[C@@H](CCCN)CC(=O)N[C@@H]1CCCC[C@H]1C(=O)N[C@H](CC(=O)N[C@@H](CCC(=O)O)CC(=O)O)Cc1ccccc1)NC(=O)[C@@H]1CCCC[C@H]1N,nt,nt,4%,0%,-12%
COc1cccc(CNC(=O)Cn2c(=O)oc3cc(S(=O)(=O)N4CCCCCC4)ccc32)c1,9%[46 µM],nt,nt,nt,nt
CN(c1ccccc1)S(=O)(=O)c1ccc(NC(=S)NC(=O)c2ccccc2)cc1,?,45,-2%,-20%,10µM*
C=CCn1c(N)cc(=O)nc1SCC(=O)N(c1ccccc1)c1ccccc1,nt,nt,4%,nt,22µM*
O=C(Nc1cccc(S(=O)(=O)N2CCCCC2)c1)c1ccc2c(=O)n3c(nc2c1)CCCCC3,?,52,nt,nt,2.5µM*
O=[N+]([O-])c1cccc(Cl)c1NCCNS(=O)(=O)c1ccc(Cl)cc1,-15%,?,2%,-5%,?
SMILES,LMNA splice mod,PNC inhibitor,KinaseGlo FLuc,HPGD block,ALDH1A1 block
Cc1cc[n+](-c2[nH]c(=O)sc2/C=N/N=C(\[O-])c2ccccc2)cc1,nt,nt,nt,nt,13µM*
COC(=O)[C@H](CCSC)NC(=O)C/C=C\[C@@H](C)[C@@H](CO)OC,nt,nt,nt,nt,7%[13.5 µM]
Cc1ccc(-c2nc3ccccc3c(C(=O)NCc3cccs3)c2C)cc1,-3%,-9,-3%,-27%,24µM*
COC(=O)C(C)N1C(=O)S/C(=C\c2cc(C)n(-c3ccccn3)c2C)C1=O (centres undefined),-9%,7,11%,-26%,22µM*
O=C(Nc1ccc(N2CCCC2)c(Cl)c1)c1ccc(Br)o1,-6%,51,-7%,-30%,19µM*
O=C1C=C(Nc2ccccc2)C(=O)c2ccccc21,?,nt,-28%,nt,?
Cc1ccc(S(=O)(=O)N/N=C(\c2ccccc2)c2cccnc2)cc1,-10%[46 µM],nt,1%,nt,6%
COC(=O)c1ccccc1NC(=O)CSc1nnnn1C1CCCCC1,-2%,-18,0%,-14%,?
COC(=O)C1=C(C)N(CC2CC2)C(=O)N[C@H]1CCc1ccccc1,nt,nt,0%,-4%,6%
CCCSC1=C(C#N)C(c2cc(OC)ccc2OC)CC(=O)N1 (centres undefined),-5%,16,3%,22µM*,-3%
COc1ccc(S(=O)(=O)NCC2CCCN(C(=O)CNC(C)=O)C2)cc1 (centres undefined),9%[46 µM],nt,0%,nt,?
COc1cccc(CN2CCN(Cc3cccn3-c3cccnc3)CC2CCO)c1 (centres undefined),3%[46 µM],nt,1%,nt,2%
Cc1ccc2nc(NC(=O)CSc3ncnc4c3oc3ccccc34)sc2c1,-3%,-108*,0%,-18%,7%
CCOc1ccc(Sc2cc(C(=O)NCCc3ccc(OC)c(OC)c3)c3ccccc3n2)cc1,0%[46 µM],nt,nt,nt,nt
CN1CCN(c2ncc3nc(-c4ccccc4)c(=O)n(C)c3n2)CC1,-10%,nt,nt,nt,?
O=C(OCn1nnc2ccccc2c1=O)c1ccc2ncsc2c1,?,3,0%,25µM*,?
COc1ccccc1N1CCN(C(=O)/C=C/c2ccco2)CC1,-1%,-10,2%,3%,-5%
Cc1cccc(OCC(=O)Nc2cccc(OCc3cc(=O)n4cccc(C)c4n3)c2)c1,-10%[46 µM],nt,nt,nt,nt
Cc1nc2cnc(Oc3ccccc3)nc2n(CCc2ccccc2)c1=O,nt,nt,-1%,-3%,?
O=C(Nc1ccc(F)cc1F)NC1CC1,nt,nt,0%,nt,2%
COc1ccc2c(c1)N(C[C@@H](C)CN(C)C)c1ccccc1S2,?,nt,-1%[17.1 µM],-3%,13%[20.9 µM]
COc1ccc2c(c1)Cc1sc(NC(=O)c3cccnc3)nc1-2,-16%[46 µM],nt,-4%,nt,3.5µM*
CCCCNC(=O)CNC(=S)N(Cc1ccc(C)cc1)Cc1ccco1,nt,nt,6%,nt,32µM*
CCn1cc(C(=O)Nc2ccc(C(=O)N3CCCC3)cc2)c(=O)c2ccc(C)nc21,7%,-6,-4%,4µM*,11%
N#CCCn1c(=O)c(-c2cc(F)cc(F)c2)nc2cnc(N3CCOCC3)nc21,21%,nt,nt,nt,?
Cc1cnc(CNc2cc(-c3ccccc3CN(C)C)ncn2)cn1,-5%,nt,nt,nt,?

# Source: PubChem (National Center for Advancing Translational Sciences (NCATS))
